Assay outcomes (PubChem BioAssay)
TDP1 inh: blocks human tyrosyl-DNA phosphodiesterase 1 | Q9NUW8 | recombinant TDP1, AlphaScreen DNA substrate cleavage | Potency, µM (highest dose often 130 µM), inactives show top-dose activity change, negative = inhibition, hits mostly inhibitors | 350,000 tested, 0.28% active | AID 485290; note: potency is the fitted concentration of half-maximal effect; nearly all actives have a fitted effect of over 40% in size
Target sequence (Q9NUW8 whole entry, looked up): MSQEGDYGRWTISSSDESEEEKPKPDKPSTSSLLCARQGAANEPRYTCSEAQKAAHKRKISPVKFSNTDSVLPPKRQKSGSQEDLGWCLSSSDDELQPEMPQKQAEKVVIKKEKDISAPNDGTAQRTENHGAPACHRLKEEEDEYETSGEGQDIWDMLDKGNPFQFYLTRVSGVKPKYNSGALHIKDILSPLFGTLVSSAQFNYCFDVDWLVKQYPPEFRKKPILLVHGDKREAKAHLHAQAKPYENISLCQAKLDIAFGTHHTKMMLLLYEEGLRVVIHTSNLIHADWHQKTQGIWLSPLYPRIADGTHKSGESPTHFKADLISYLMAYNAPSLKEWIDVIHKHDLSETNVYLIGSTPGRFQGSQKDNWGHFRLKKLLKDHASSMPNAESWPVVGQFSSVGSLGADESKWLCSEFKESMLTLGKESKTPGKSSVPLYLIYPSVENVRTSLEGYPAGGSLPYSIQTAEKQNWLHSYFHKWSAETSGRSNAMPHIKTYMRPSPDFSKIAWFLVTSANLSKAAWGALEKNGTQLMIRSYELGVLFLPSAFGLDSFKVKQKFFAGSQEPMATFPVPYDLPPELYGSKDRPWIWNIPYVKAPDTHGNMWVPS
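Enzyme-compound mixtures sat 15 min at room temperature, followed by a 5 min reaction with 15 nM final substrate and 10 min with AlphaScreen beads. Recombinant human Tdp1 was used at 1 nM final.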
ELG1 DNA repair: ELG1-dependent DNA repair inhibition | HEK293T ELG1-luciferase reporter, luminescence, 16 h; DNA damage induced by 5-fluorouridine | Potency, µM (highest dose often 46.1 µM), for the others: top-dose activity change, negative = inhibition, hits mostly inhibitors | 330,000 tested, 2.3% active | AID 504467; note: potency is the fitted concentration of half-maximal effect; nearly all actives have a fitted effect of over 55% in size
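In this reporter screen, reduction of luminescence relative to DMSO vehicle indicated activity. Compounds and 5-fluorouridine were added together to 2,000 cells per well, incubated for 16 hr at 37 °C, then developed with ONE-Glo.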
TDP1 cell noCPT: qHTS for Inhibitors of human tyrosyl-DNA phosphodiesterase 1 (TDP1): qHTS in cells in absence of CPT; DT40 Tdp1-/- hTDP1 cells, no CPT, ATP luminescence, 48 h; 420,000 tested, 15% active; Potency, µM (highest dose often 46.2 µM), for the others: at the highest dose activity change, negative = growth inhibition, usual class: inhibitors; note: potency is the fitted concentration of half-maximal effect; nearly all actives have a fitted effect of over 55% in size
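No-CPT arm: Tdp1-/-;hTDP1 DT40 cells (400/well) plus compounds, incubated ≥48 hr at 37 °C. Readout CellTiter-Glo luminescence.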
IL-1B inflam inh: inhibitors of inflammasome signaling (IL-1 beta secretion); activity change, % at 57.5 µM; THP-1 LPS/ATP IL-1B secretion, AlphaLISA, 16 h; hits give low values; 360,000 tested, 4.7% active; in the data active = activity change below about -50%; inconclusive = mostly about -30% to -49%
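Secreted IL-1B measured by AlphaLISA bead assay after 16 h compound exposure of THP-1 cells; compounds (final up to 57.5 uM) added 1 h before LPS (250 ng/mL) and ATP (1.25 mM) stimulation; lower signal means less secretion.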
Giardia killer: kills Giardia lamblia; 340,000 tested, 0.15% active; activity change, % at 7.66 µM, hits read low; Giardia lamblia trophozoite viability; in the data active = activity change below about -80%; inconclusive = between about -30% and that limit;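 note: parasites exposed to compound for two days anaerobically before the ATP read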
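Trophozoite viability was measured as ATP-dependent luminescence, read 15-30 min after reagent addition. Before that, parasites at 100 cells/well were exposed to compounds for 48 h, anaerobically, at 37 deg C.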
DT40 TDP1 CPT: DT40-hTDP1 cell growth loss with CPT | chicken DT40 Tdp1-/-;hTDP1 cells + 20 nM CPT, ATP luminescence, 48 h | Potency, µM (doses to about 46.2 µM), for inactives: at the top dose activity change, negative = growth inhibition, most hits filed as inhibitors | 420,000 tested, 12% active | AID 686979; note: potency is the fitted concentration of half-maximal effect; nearly all actives have a fitted effect of over 55% in size
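Chicken DT40 Tdp1-/- cells complemented with human TDP1, 400 cells/well, exposed to compounds plus 20 nM camptothecin for at least 48 h at 37 C; viability read as ATP content by CellTiter-Glo luminescence.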
* marks the source's active call; other numbers are inactive results; i = inactive; u = inconclusive; x = no result shown; [ ] = remark or other dose. In the library only some 19% were active in any assay of this set; here they are far more common. Unless noted, calls come from the whole dose curve; as a rule, active = well fitted curve in the direction sought with a large enough effect; inconclusive = small, poorly fitted or top-dose-only effect, or another doubt; inactive = no such curve, though single readings can be large; an effect the other way counts as inactive or inconclusive. % is set by controls: 0 for no effect and ±100 for the full control effect.

SMILES | TDP1 inh | ELG1 DNA repair | TDP1 cell noCPT | IL-1B inflam inh | Giardia killer | DT40 TDP1 CPT
O=c1c2cc(Cl)ccc2nc(-c2ccccc2)n1O | 5.9% | -27.3% | -20.3% | 25.7 | -29.6 | -1.0%
COc1cc(-c2nnc3sc(Cc4ccc(Cl)cc4)nn23)cc(OC)c1OC | x | x | 9.2µM* | -9.2 | 10.9 | 11.6µM*
COc1cc(C(=O)NCCCNc2nc3c(C)cc(C)cc3cc2C#N)cc(OC)c1OC | -9.6% | u | -26.7% | 4.3 | -4.0 | -14.1%
O=C(COc1cccc2cccnc12)N1CCc2ccccc21 | 5.9% | 20.3% | -17.8% | -14.1 | -8.4 | -3.6%
CCOC(=O)c1c(C)oc2c1c(C(c1ccccc1)N1CCOCC1)c(O)c1ccccc12 (stereo unspecified) | -1.1% | u | 18.4µM* | -70.6* | 7.8 | u
CC1Sc2ccc(C(=O)NCc3cccc(C(F)(F)F)c3)cc2NC1=O (stereo unspecified) | -0.2%[56.1 µM] | 0.1% | -29.7% | 25.8 | -3.9 | u
COc1cc(OC)c(NC(=O)N2CCN3CCCCC3C2)cc1Cl (stereo unspecified) | 11.3% | x | -2.4% | x | x | 9.1%
CC(C)(C)c1ccc(NC(=O)c2ccsc2)cc1 | -1.4% | u | 23.1µM* | u | 4.9 | u
Oc1ccc(C2=NN(c3ccccc3)C(c3ccc(F)cc3)C2)cc1 (stereo unspecified) | x | -8.3% | u | -97.8* | 7.1 | u
Cn1c(=N)n(CC(O)c2cccc3ccccc23)c2ccccc21 (stereo unspecified) | -1.2% | -21.8% | 13µM* | u | u | 14.6µM*
COc1ccc(OCCn2c(=N)n(CCO)c3ccccc32)cc1 | 1.9% | 13.8% | u | -15.8 | 8.8 | -18.4%
COc1ccccc1C(CC(=O)Nc1ccc(C)c(C)c1)c1ccc(OC(C)C)cc1 (stereo unspecified) | -2.7% | -19.1% | 20.6µM* | 5.7 | 0.1 | u
O=C(c1ccco1)N1CCCC(c2nc(-c3ccc(S(=O)(=O)NCc4ccccc4)cc3)no2)C1 (stereo unspecified) | 5.9%[56.1 µM] | 20.6µM* | 18.4µM* | u | 3.2 | 13µM*
COc1ccc(-c2nc3ccccc3c(=O)n2Cc2ccccc2)cc1OCc1ccc(NC(C)=O)cc1 | 2.7% | x | x | x | x | x
CCc1ccc(/C=C2\SC(=S)N(CCCC(=O)N(CCO)c3ccccc3)C2=O)cc1 | x | x | 16.4µM* | -70.3* | x | u
O=C1NC[C@H](CCCCN2C[C@H](Cc3ccc(O)cc3)N(CCC3CCCCC3)C(=O)C2=O)N(CCc2ccc(O)cc2)C1=O | x | x | 4.3% | -7.5 | x | 0.2%
Cc1cc(C(=O)NC2CCCC2)c2ccccc2n1 | x | -0.7% | 8.2% | 2.1 | 4.4 | 22.3%
COc1ccc2c(c1)[C@H]1[C@H](CO2)[C@H](c2ccccc2)[C@]2(C)C(=O)Nc3ccccc3C(=O)N12 | 3.0% | u | u | u | -0.1 | u
CC(C)(C)c1ccc(OCc2ccc(C(=O)N/N=C/c3ccc(O)c(O)c3)cc2)cc1 | 0.6% | -6.0% | 1.46µM* | 123.9 | -2.8 | 1.3µM*
Cc1c(C(=O)Nc2cccc(C(F)(F)F)c2)sc2nc3n(c(=O)c12)CCCC3 | 6.5% | x | 8.2µM* | x | x | 10.3µM*
COC(=O)Cc1c(C)c2ccc(OCC(=O)N3CCCC(C)C3)c(C)c2oc1=O (stereo unspecified) | 2.3% | u | u | -4.4 | 3.2 | 25.9µM*
CC(=O)c1c2c3c(c(Br)ccc3n(C)c1=O)C(=O)c1ccccc1-2 | 6.6% | 27.8% | 23.1µM* | -19.7 | -29.3 | u
CC1(C)Cc2c(C#N)c(SCCO)nc(N3CCOCC3)c2CO1 | x | u | -15.3% | 20.0 | -5.9 | -21.6%
Cc1coc2c(C)c3oc(=O)c(CC(=O)NCc4ccccc4)c(C)c3cc12 | 0.0% | x | 4.61µM* | x | x | 5.8µM*
O=c1c(Cc2ccc(F)cc2)c(O)ccn1CCc1ccccn1 | 5.1% | -1.3% | 9.8% | -1.5 | -4.0 | 2.3%
SMILES | TDP1 inh | ELG1 DNA repair | TDP1 cell noCPT | IL-1B inflam inh | Giardia killer | DT40 TDP1 CPT
CC(C)OC(=O)c1cccc(-c2ccc(C=O)o2)c1 | 2.2% | u | -3.1% | 8.3 | 13.5 | 6.2%
COc1ccc(-n2c(=O)c3ccc(C(=O)NCc4ccc(C)cc4)cc3n(Cc3ccc(F)cc3Cl)c2=O)cc1 | 2.3% | x | -0.4% | x | x | 5.6%
CC(C)Cn1c(=O)c2sccc2n2c(CCCC(=O)NCc3ccccc3Cl)nnc12 | 5.1% | x | -19.5% | x | x | -10.8%
O=C(c1ccc([N+](=O)[O-])cc1)N(Cc1ccc(Cl)cc1Cl)N1C(=O)CCCC1=O | 6.7% | 2.6% | -22.0% | -7.8 | -1.8 | -11.8%
CN(C)CCCOc1ccc(-c2cc3nc(NCc4cccnc4)n(C)c(=O)c3s2)cn1 | x | x | 18.4µM* | -14.6 | x | u
CC(C)(C)c1ccc(-n2ncc3c2CCCC3NC(=O)CCn2cncn2)cc1 (stereo unspecified) | 1.4% | -6.4% | u | 9.2 | -1.1 | u
CN(Cc1cccc(C(F)(F)F)c1)C(=O)C1CCC(=O)N(CC2CCCCC2)C1 (stereo unspecified) | 2.5% | -2.3% | 16.4µM* | -15.8 | -3.6 | u
COc1ccc(N2CC(C(=O)Nc3ccc(NC(C)=O)cc3)CC2=O)cc1 (stereo unspecified) | 1.3%[12.3 µM] | x | -1.1% | x | x | 2.8%
CCCn1nc(C(=O)Nc2cc(S(=O)(=O)Nc3ccc(OC)cc3)ccc2O)c2ccccc2c1=O | 3.7% | 16.4µM* | u | -10.6 | 9.1 | u
COC(=O)C1=C(C)N(Cc2cccnc2)C(=O)/C1=C\c1sccc1C | 8.4% | 20.6µM* | -22.2% | -53.4* | -6.2 | -22.9%
CCCC(NC(=O)CCc1c(C)c2cc3c4c(oc3c(C)c2oc1=O)CCCC4)C(=O)O (stereo unspecified) | x | 14.2% | -10.5% | 21.0 | 5.4 | 11.6µM*
CN(C)c1ncnc2ccc(-c3ccc4c(c3)OCO4)cc12 | x | x | 23.1µM* | x | x | u
COc1ccc(C2C3=C(CC(C)(C)CC3=O)Oc3ncn4nc(-c5ccccc5)nc4c32)cc1 (stereo unspecified) | x | x | 4.9% | -7.7 | -14.0 | -5.8%
O=S(=O)(c1ccccc1)N1CCN(Cc2nnc(-c3ccccc3)o2)CC1 | x | x | u | -1.6 | x | -20.4%
